In the supplement of paper PMC7156485:
± gives the standard deviation of the averaged measurements.

Experiments:
Conditions in all cases: concentration: 10 µM; 24 h
HCC1569 [1] = assay: cell number relative to DMSO (% of DMSO); higher = more cells (less growth inhibition / toxicity)
Procedure, shortened: (§1)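 Treatment: HCC1569 and TDF cells, 800 per well in 384-well plates with RPMI and 10% FBS, were given compounds at 10 µM for 24 h at 37 °C, in triplicate. Readout: after 3.7% formaldehyde fixation, cells were stained with a rabbit anti-H1.0 antibody, an AlexaFluor 647 secondary and DAPI. Reported values are H1.0 nuclear intensity or cell number as percent of the plate control, taken as the median of replicates, with positional smoothing for HCC1569.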

TDF [2] = assay: as above
Procedure, shortened: as §1

TDF [3] = assay: H1.0 immunofluorescence intensity relative to DMSO (% of DMSO); higher = stronger H1.0 induction, active = 120 or more
Procedure, shortened: as §1

HCC1569 [4] = assay: H1.0 immunofluorescence intensity relative to DMSO (% of DMSO); higher = stronger H1.0 induction, active = 140 or more
Procedure, shortened: as §1
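Throughout, for H1.0 immunofluorescence intensity relative to DMSO: TDF is a line of transformed human dermal fibroblasts of mesenchymal origin.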
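Throughout, for cell number relative to DMSO: TDF denotes transformed human dermal fibroblasts of mesenchymal origin.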

## O=C(NCc1ccc2c(c1)OCO2)c1c(Cl)cccc1Cl [N-(1,3-benzodioxol-5-ylmethyl)-2,6-dichlorobenzamide]
HCC1569 [1]
  cell number: 97.3
TDF [2]
  cell number: 103
TDF [3]
  H1.0 immunofluorescence intensity: 97 (inactive)
HCC1569 [4]
  H1.0 immunofluorescence intensity: 105 (inactive)

## CCCCCC=CCC=CCCCCCCCC(=O)NCC(=O)O [N-Linoleoylglycine]
HCC1569 [1]
  cell number: 105
TDF [2]
  cell number: 101
TDF [3]
  H1.0 immunofluorescence intensity: 96.8 (inactive)
HCC1569 [4]
  H1.0 immunofluorescence intensity: 103 (inactive)

## COc1ccnc(CS(=O)c2nc3ccc(OC(F)F)cc3[nH]2)c1OC (centres undefined) [Pantoprazole]
HCC1569 [1]
  cell number: 100
TDF [2]
  cell number: 105
TDF [3]
  H1.0 immunofluorescence intensity: 102 (inactive)
HCC1569 [4]
  H1.0 immunofluorescence intensity: 103 (inactive)

## CC(Oc1c(Cl)cccc1Cl)C1=NCCN1.Cl (centres undefined) [Lofexidine.HCl]
HCC1569 [1]
  cell number: 98.9
TDF [2]
  cell number: 107
TDF [3]
  H1.0 immunofluorescence intensity: 100 (inactive)
HCC1569 [4]
  H1.0 immunofluorescence intensity: 96.1 (inactive)

## CC(C=CC1=C(C)CCCC1(C)C)=CC=CC(C)=CC(=O)O [13-cis Retinoic acid]
HCC1569 [1]
  cell number: 98.1 ± 4.4
TDF [2]
  cell number: 104 ± 2.9
TDF [3]
  H1.0 immunofluorescence intensity: 92.9 (inactive)
HCC1569 [4]
  H1.0 immunofluorescence intensity: 111 (inactive)

## Cc1cnc(C(=O)NCCc2ccc(S(=O)(=O)NC(=O)NC3CCCCC3)cc2)cn1 [Glipizide]
HCC1569 [1]
  cell number: 106 ± 3.7
TDF [2]
  cell number: 107 ± 6.9
TDF [3]
  H1.0 immunofluorescence intensity: 96.6 (inactive)
HCC1569 [4]
  H1.0 immunofluorescence intensity: 103 (inactive)

## COc1cc(OC)c(C=C2C(=O)Nc3ccccc32)c(OC)c1
HCC1569 [1]
  cell number: 63.1
TDF [2]
  cell number: 11.2
TDF [3]
  H1.0 immunofluorescence intensity: 145 (active)
HCC1569 [4]
  H1.0 immunofluorescence intensity: 184 (active)

## CCCCCC(O)C=CC1C(O)CC2CC(=CCCCC(=O)O)CC21 (centres undefined) [Carbacyclin]
HCC1569 [1]
  cell number: 103
TDF [2]
  cell number: 99.1
TDF [3]
  H1.0 immunofluorescence intensity: 94.8 (inactive)
HCC1569 [4]
  H1.0 immunofluorescence intensity: 100 (inactive)

## COc1cc(C(C)=O)cc(-c2cc(C(C)=O)cc(OC)c2O)c1O
HCC1569 [1]
  cell number: 100
TDF [2]
  cell number: 110
TDF [3]
  H1.0 immunofluorescence intensity: 93.8 (inactive)
HCC1569 [4]
  H1.0 immunofluorescence intensity: 100 (inactive)

## Cc1oc(-c2ccccc2)nc1CCC(=O)c1ccc(CC2SC(=O)[N-]C2=O)cc1.[Na+] (centres undefined)
HCC1569 [1]
  cell number: 103
TDF [2]
  cell number: 106
TDF [3]
  H1.0 immunofluorescence intensity: 96.4 (inactive)
HCC1569 [4]
  H1.0 immunofluorescence intensity: 102 (inactive)

## CCCCCCCCC(=O)NCc1cc(OC)c(O)cc1I [N-(4-hydroxy-2-iodo-5-methoxybenzyl)nonanamide]
HCC1569 [1]
  cell number: 96.2
TDF [2]
  cell number: 98.9
TDF [3]
  H1.0 immunofluorescence intensity: 93.2 (inactive)
HCC1569 [4]
  H1.0 immunofluorescence intensity: 116 (inactive)

## COC(=O)NC(C(=O)NC(Cc1ccccc1)C(O)CN(Cc1ccc(-c2ccccn2)cc1)NC(=O)C(NC(=O)OC)C(C)(C)C)C(C)(C)C (centres undefined) [Atazanavir]
HCC1569 [1]
  cell number: 92.7
TDF [2]
  cell number: 79.8
TDF [3]
  H1.0 immunofluorescence intensity: 109 (inactive)
HCC1569 [4]
  H1.0 immunofluorescence intensity: 103 (inactive)

## CC1CCC2(OC1)OC1CC3C4CCC5CC(O)CCC5(C)C4CCC3(C)C1C2C (centres undefined) [Sarsasapogenin]
HCC1569 [1]
  cell number: 100
TDF [2]
  cell number: 105
TDF [3]
  H1.0 immunofluorescence intensity: 106 (inactive)
HCC1569 [4]
  H1.0 immunofluorescence intensity: 107 (inactive)

## NC(=O)N1c2ccccc2C=Cc2ccccc21 [Carbamazepine]
HCC1569 [1]
  cell number: 101 ± 6.6
TDF [2]
  cell number: 111 ± 1.5
TDF [3]
  H1.0 immunofluorescence intensity: 92.6 (inactive)
HCC1569 [4]
  H1.0 immunofluorescence intensity: 97 (inactive)

## CN1CCN(CC(=O)N2c3ccccc3C(=O)Nc3cccnc32)CC1.Cl.Cl [Pirenzepine dihydrochloride]
HCC1569 [1]
  cell number: 107
TDF [2]
  cell number: 121
TDF [3]
  H1.0 immunofluorescence intensity: 97.4 (inactive)
HCC1569 [4]
  H1.0 immunofluorescence intensity: 95.9 (inactive)

## C[C@@H]1CCN(C(=O)CC#N)C[C@@H]1N(C)c1ncnc2[nH]ccc12
HCC1569 [1]
  cell number: 103
TDF [2]
  cell number: 109
TDF [3]
  H1.0 immunofluorescence intensity: 79 (inactive)
HCC1569 [4]
  H1.0 immunofluorescence intensity: 96.3 (inactive)

## CC(C)NCC(O)c1ccc(O)c(O)c1.O=C(O)C(O)C(O)C(=O)O (stereo not drawn) [S(+)-Isoproterenol (+)-bitartrate]
HCC1569 [1]
  cell number: 105
TDF [2]
  cell number: 97.6
TDF [3]
  H1.0 immunofluorescence intensity: 91.8 (inactive)
HCC1569 [4]
  H1.0 immunofluorescence intensity: 93.4 (inactive)

## O=C(Nc1ccc(Cl)cc1)Nc1cccc(-c2cccc(N3CCCC3)n2)c1
HCC1569 [1]
  cell number: 96
TDF [2]
  cell number: 87.5
TDF [3]
  H1.0 immunofluorescence intensity: 98.6 (inactive)
HCC1569 [4]
  H1.0 immunofluorescence intensity: 114 (inactive)

## COc1ccc2c(c1)c(C1=C(c3c[nH]c4ccccc34)C(=O)NC1=O)cn2CCCN(C)C
HCC1569 [1]
  cell number: 83.9
TDF [2]
  cell number: 99.3
TDF [3]
  H1.0 immunofluorescence intensity: 98.6 (inactive)
HCC1569 [4]
  H1.0 immunofluorescence intensity: 174 (active)

## CN(CC=CC#CC(C)(C)C)Cc1cccc2ccccc12 [Terbinafine]
HCC1569 [1]
  cell number: 104
TDF [2]
  cell number: 110
TDF [3]
  H1.0 immunofluorescence intensity: 99.6 (inactive)
HCC1569 [4]
  H1.0 immunofluorescence intensity: 104 (inactive)

## CCCCCC=CCC1OC1C=CC(O)CC=CCCCC(=O)O (centres undefined) [Hepoxilin A3]
HCC1569 [1]
  cell number: 107
TDF [2]
  cell number: 102
TDF [3]
  H1.0 immunofluorescence intensity: 93.8 (inactive)
HCC1569 [4]
  H1.0 immunofluorescence intensity: 100 (inactive)

## Cc1nc(C)c(C)nc1C [Tetramethylpyrazine]
HCC1569 [1]
  cell number: 106
TDF [2]
  cell number: 108
TDF [3]
  H1.0 immunofluorescence intensity: 92.9 (inactive)
HCC1569 [4]
  H1.0 immunofluorescence intensity: 94.2 (inactive)

## CCCCCCCCCCCCCC=CC(O)C(N)CO (centres undefined) [Sphingosine]
HCC1569 [1]
  cell number: 103 ± 4.4
TDF [2]
  cell number: 101 ± 6.5
TDF [3]
  H1.0 immunofluorescence intensity: 96.9 (inactive)
HCC1569 [4]
  H1.0 immunofluorescence intensity: 98.4 (inactive)

## CCCCCC#CCC(O)C=CC=CC=CC(O)CCCC(=O)O (centres undefined) [14,15-Dehydroleukotriene B4]
HCC1569 [1]
  cell number: 101
TDF [2]
  cell number: 96.7
TDF [3]
  H1.0 immunofluorescence intensity: 105 (inactive)
HCC1569 [4]
  H1.0 immunofluorescence intensity: 101 (inactive)

## Cn1cnc2c1c(=O)[nH]c(=O)n2C [Theobromine]
HCC1569 [1]
  cell number: 104 ± 3
TDF [2]
  cell number: 99 ± 6.1
TDF [3]
  H1.0 immunofluorescence intensity: 96.4 (inactive)
HCC1569 [4]
  H1.0 immunofluorescence intensity: 95.9 (inactive)

## Cc1nn(C)c2nc(NNC(=O)Nc3cc(Cl)nc(Cl)c3)cc(C(C)C)c12
HCC1569 [1]
  cell number: 66
TDF [2]
  cell number: 12.8
TDF [3]
  H1.0 immunofluorescence intensity: 170 (active)
HCC1569 [4]
  H1.0 immunofluorescence intensity: 140 (active)
